NPC1 promoter act: NPC1 promoter activation; Huh7 NPC1 promoter luciferase reporter, 24 h; Potency, µM (highest dose often 9.22 µM), for the others: at the highest dose activation, usual class: activators; 320,000 tested, 2.4% active; AID 485313; further: % of control where 0% means no effect; nearly all actives have a fitted effect of over 60% in size
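Stable NPC1-promoter luciferase Huh7 line; cpd (DMSO) 24 h, 37 °C, 5% CO2; Amplite luciferase reagent 10 min RT; luminescence readout. qHTS format.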
FLuc modulator: inhibits or activates purified firefly luciferase, miR-21 counter-screen; P08659; purified FLuc, Km substrates, luminescence inhibition; Potency, µM (top dose mostly 57.5 µM), without a hit: at the highest dose activity change, negative = inhibition, usual class: inhibitors; 360,000 tested, 6.9% active;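 further: plate controls were vehicle for no effect and reference inhibitor for full effect; nearly all actives have a fitted effect of over 55% in size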
Target sequence (P08659 whole entry, looked up): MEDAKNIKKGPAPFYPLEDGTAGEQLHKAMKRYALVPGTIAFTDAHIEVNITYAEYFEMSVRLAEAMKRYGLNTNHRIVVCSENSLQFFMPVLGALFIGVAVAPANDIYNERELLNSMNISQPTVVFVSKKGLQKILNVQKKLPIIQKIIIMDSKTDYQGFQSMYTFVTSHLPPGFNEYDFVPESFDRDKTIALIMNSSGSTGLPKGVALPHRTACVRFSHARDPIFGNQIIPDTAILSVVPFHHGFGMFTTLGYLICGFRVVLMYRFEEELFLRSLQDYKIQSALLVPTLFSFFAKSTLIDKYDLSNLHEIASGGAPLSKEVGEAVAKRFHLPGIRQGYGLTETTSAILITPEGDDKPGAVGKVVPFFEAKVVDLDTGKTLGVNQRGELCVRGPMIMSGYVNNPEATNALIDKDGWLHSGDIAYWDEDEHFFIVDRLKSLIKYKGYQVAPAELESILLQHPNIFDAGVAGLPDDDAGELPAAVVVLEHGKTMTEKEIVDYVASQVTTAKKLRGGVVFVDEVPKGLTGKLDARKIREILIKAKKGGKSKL
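Biochemical qHTS of compounds, final roughly 60 µM downward over six points, against 10 nM purified firefly luciferase using Km concentrations of substrates (10 uM D-luciferin, 10 uM ATP) in Tris acetate pH 7.5 buffer; luminescence output.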
SMN2 splice enh: enhancers of SMN2 splice variant expression. HEK293 SMN2-luciferase splicing reporter, luminescence, 30-36 h. Potency, µM (titrated, usually from 46.1 µM), for inactives: top-dose activity change, positive = activation, actives largely listed as activators. 210,000 tested, 2.8% active. AID 1458; further: % of control where 0% means no effect; nearly all actives have a fitted effect of over 55% in size
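HEK293 cells carry an SMN2 minigene-luciferase reporter in which exon 7 inclusion puts luciferase in frame. Cells were seeded at 2000 cells/well, attached for 10-12 hours, then exposed to compounds for 30-36 hours at 37C before ONE-Glo luminescence.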
ELG1 genotoxic: induces genotoxicity in HEK293T cells with luciferase-tagged ELG1 | HEK293T ELG1-luciferase reporter, luminescence, 16 h | Potency, µM (series often up to 46 µM), without a hit: top-dose activity change, positive = activation, hits mostly activators | 330,000 tested, 1.3% active; further: % of control where 0% means no effect; nearly all actives have a fitted effect of over 60% in size
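ELG1-luciferase HEK293T cells, 2,000/well; compound pinned in; 16 hr, 37 °C, 5% CO2; ONE-Glo, 30 min RT; luminescence on CCD imager.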
ELG1 repair inh: ELG1-dependent DNA repair inhibition; HEK293T ELG1-luciferase reporter, luminescence, 16 h; DNA damage induced by 5-fluorouridine; Potency, µM (titrated, usually from 46.1 µM), without a hit: top-dose activity change, negative = inhibition, actives largely listed as inhibitors; 330,000 tested, 2.3% active; AID 504467; further: on the % scale 0 is the no-effect control and ±100 the full control effect; nearly all actives have a fitted effect of over 55% in size
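Cells (2,000 per well) received 5-fluorouridine plus test compound or DMSO and were incubated 16 hr at 37 °C, 5% CO2. Luciferase activity was read by luminescence 30 min after ONE-Glo addition; signal suppression marked inhibition of damage-induced ELG1 function.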
Rab9 promoter act: Rab9 promoter activation | Huh7 Rab9 promoter-luciferase reporter, luminescence, 24 h | Potency, µM (series often up to 9.22 µM), for the others: top-dose activation, negative = inhibition, most hits filed as activators | 320,000 tested, 2.8% active; further: % of control where 0% means no effect; nearly all actives have a fitted effect of over 60% in size
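Stable Rab9-luc Huh7, 1500 cells/well, 2 h settle; cmpd in DMSO, 24 h, 37 °C/5% CO2; luciferase reagent 10 min RT; luminescence.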
* marks the source's active call; other numbers are inactive results; [ ] = remark or other dose. Sampled rows, rich in hits. Any-hit rate of the full collection: about 9.3%. The call rests on the fitted dose curve; in most records, active means well fitted curve in the direction sought with a large enough effect; inconclusive means small, poorly fitted or top-dose-only effect, or another doubt; inactive means no such curve, though single readings can be large; an effect the other way counts as inactive or inconclusive. Potency means the concentration at half of the fitted maximal effect.

How did Cc1ccc(-n2[nH]c(C)c(/C=N/Nc3ccc([N+](=O)[O-])cc3[N+](=O)[O-])c2=O)cc1C do in these assays?
NPC1 promoter act: -3.0%; FLuc modulator: 13.5µM*; SMN2 splice enh: -72.6%; ELG1 genotoxic: -13.3%; ELG1 repair inh: 10.3µM*; Rab9 promoter act: -17.1%

Results for O=C(CSc1nnc(SCc2ccc(Cl)cc2)s1)N/N=C/c1ccc(C(=O)O)cc1 ?
NPC1 promoter act: 9.8%; FLuc modulator: 1.35µM*; ELG1 genotoxic: 1.7%; ELG1 repair inh: 6.9%; Rab9 promoter act: 0.1%

What do the screens show for `O=C(N=C1c2ccccc2CN1c1ccc(F)c(Cl)c1)c1cccnc1Cl`?
NPC1 promoter act: inconclusive; FLuc modulator: 15.1µM*; SMN2 splice enh: 11.2µM*; ELG1 genotoxic: inconclusive; ELG1 repair inh: inconclusive; Rab9 promoter act: inconclusive

What do the screens show for `Cn1ccnc1SCc1ccc([N+](=O)[O-])cc1`?
NPC1 promoter act: 1.1%; FLuc modulator: -4.3%; SMN2 splice enh: 5.4%; ELG1 genotoxic: 0.2%; ELG1 repair inh: 11.8%; Rab9 promoter act: 0.8%

What do the screens show for `COC(=O)Cn1c(=NC(=O)c2cc(-c3cccs3)nc3ccccc23)sc2cc(S(N)(=O)=O)ccc21`?
NPC1 promoter act: -8.1%; FLuc modulator: -3.7%; SMN2 splice enh: -37.9%; ELG1 genotoxic: -8.9%; ELG1 repair inh: 9.2µM*; Rab9 promoter act: -2.6%

Results for CCCc1cc(C(=O)NNC(=S)Nc2cccc(C)c2)cs1 ?
NPC1 promoter act: inconclusive; FLuc modulator: 10.7µM*; SMN2 splice enh: 5.62µM*; ELG1 genotoxic: 9.3%; ELG1 repair inh: inconclusive; Rab9 promoter act: 2.51µM*

What do the screens show for `c1ccc(-c2noc(CN3CCOCC3)n2)cc1`?
NPC1 promoter act: -3.9%; FLuc modulator: -0.2%; ELG1 genotoxic: -2.2%; ELG1 repair inh: 5.8%; Rab9 promoter act: 0.8%

How did Clc1ccc(N=c2ssnc2Cl)nc1 do in these assays?
NPC1 promoter act: 1.8%; FLuc modulator: -2.5%; ELG1 genotoxic: -1.5%; ELG1 repair inh: 1.3%; Rab9 promoter act: 1.5%

How did Cc1ccc2[nH]cc(CCNC(=O)Nc3ccccc3)c2c1 do in these assays?
NPC1 promoter act: 0.9%; FLuc modulator: 0.1%; SMN2 splice enh: -36.4%; ELG1 genotoxic: -3.4%; ELG1 repair inh: -33.6%; Rab9 promoter act: -3.3%

Results for COc1ccc(C/C(O)=C(\C#N)c2nc3ccccc3s2)cc1 ?
NPC1 promoter act: -3.5%; FLuc modulator: inconclusive; SMN2 splice enh: -44.7%; ELG1 genotoxic: -7.8%; ELG1 repair inh: 1.0%; Rab9 promoter act: -3.3%[1.84 µM]

What do the screens show for `CCN(CC)S(=O)(=O)c1ccc(/C=C/C(=O)OCC(=O)NNC(=O)c2ccc(OC)cc2)cc1`?
NPC1 promoter act: -10.7%; FLuc modulator: -8.0%; ELG1 genotoxic: 1.7%; ELG1 repair inh: 6.7%; Rab9 promoter act: 0.0%

Results for CCCCNc1c(-c2cccc(-c3ccc(OC)cc3)c2)nc2cc(C)ccn12 ?
ELG1 genotoxic: -8.4%; ELG1 repair inh: 23.1µM*

How did Cc1cccc(OCC(=O)Nc2cccc3cccnc23)c1C do in these assays?
FLuc modulator: 0.9%; SMN2 splice enh: -8.4%

What do the screens show for `Cc1ccc(C)c(-n2cc(CNC(C)Cn3cncn3)c(-c3ccccc3)n2)c1` (centres undefined)?
NPC1 promoter act: -0.1%; FLuc modulator: -2.8%; ELG1 genotoxic: -9.7%; ELG1 repair inh: inconclusive; Rab9 promoter act: -11.4%

What do the screens show for `Cc1c(Br)cnn1C(C)C(=O)N1CCN(c2ccc(F)cc2)CC1` (centres undefined)?
NPC1 promoter act: -0.9%; FLuc modulator: -3.8%; ELG1 genotoxic: -7.8%; ELG1 repair inh: inconclusive; Rab9 promoter act: 4.4%

Results for COc1ccccc1/C=C1\SC(N2CCC(C)CC2)=NC1=O ?
NPC1 promoter act: -29.0%; FLuc modulator: 12µM*; ELG1 genotoxic: inconclusive; ELG1 repair inh: 0.4%; Rab9 promoter act: 5.1%

Bioassay records deposited in PubChem by National Center for Advancing Translational Sciences (NCATS).
